# Values joined by “and” are separate entries in the source; they are usually repeats but may differ in a detail not shown here. Equal values may be shown once. Records with an inconclusive call do not appear. Entries that show only a call come without a potency. Active and inactive are the calls of the source. Unless noted, calls follow the shape of the dose curve; as a rule, active = well fitted curve in the direction sought with a large enough effect; inconclusive = small, poorly fitted or top-dose-only effect, or another doubt; inactive = no such curve, though single readings can be large; an effect the other way counts as inactive or inconclusive.
# How the values were obtained:
# [1] = target: Estrogen receptor (Homo sapiens) (UniProt P03372); assay: qHTS assay for small molecule antagonists of estrogen receptor alpha signaling (AID 588513; active = well fitted curve in the direction sought with a large enough effect in the signal ratio, with a control signal flat, not every such curve was filed as active; the % refers to the signal ratio); settings: ER-alpha-UAS-bla HEK293, beta-lactamase ratio, antagonist mode; series mostly up to 76.9 µM
# Estrogen receptor (Homo sapiens), sequence (P03372 whole entry, looked up): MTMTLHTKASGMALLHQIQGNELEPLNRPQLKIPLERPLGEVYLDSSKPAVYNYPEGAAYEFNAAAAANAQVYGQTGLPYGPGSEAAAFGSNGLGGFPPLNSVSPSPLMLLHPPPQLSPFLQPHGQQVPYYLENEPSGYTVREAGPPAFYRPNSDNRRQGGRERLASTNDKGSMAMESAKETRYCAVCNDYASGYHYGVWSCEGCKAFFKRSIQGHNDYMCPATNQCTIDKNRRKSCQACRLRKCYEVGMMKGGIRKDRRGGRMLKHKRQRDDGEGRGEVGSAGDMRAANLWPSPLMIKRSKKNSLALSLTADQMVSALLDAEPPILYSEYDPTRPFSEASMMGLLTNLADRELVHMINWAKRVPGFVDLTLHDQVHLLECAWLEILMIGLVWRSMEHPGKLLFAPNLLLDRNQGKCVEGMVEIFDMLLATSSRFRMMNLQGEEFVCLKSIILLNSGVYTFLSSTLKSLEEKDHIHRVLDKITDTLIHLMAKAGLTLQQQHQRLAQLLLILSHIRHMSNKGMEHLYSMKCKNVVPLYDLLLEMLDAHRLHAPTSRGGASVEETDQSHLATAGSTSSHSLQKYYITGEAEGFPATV
# Summary of the method: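 ER-alpha-UAS-bla GripTite HEK 293 cells in 2% charcoal/dextran-treated FBS medium; compounds titrated (1:2, duplicate), then stimulated with 0.5 nM 17-beta-estradiol for 18 h at 37C. CCF4 beta-lactamase fluorescence; Hill-fit IC50 and efficacy.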
# [2] = target: Estrogen receptor (Homo sapiens) (UniProt P03372); assay: qHTS assay for small molecule agonists of estrogen receptor alpha signaling (AID 588514; calls by dose curve; also: nearly all actives have a fitted effect of over 70% in size); settings: ER-alpha-UAS-bla HEK293, beta-lactamase ratio, 18 h, percent of full estradiol response, vehicle zero; series mostly up to 76.8 µM
# Summary of the method: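 ER-alpha-UAS-bla GripTite HEK293 cells, 5000/well in 2% charcoal/dextran-stripped FBS medium, treated with compound titrations 18 h at 37 C. CCF4 beta-lactamase read by fluorescence after 2 h RT; normalised to 20 nM 17-beta-estradiol (100%) and DMSO (0%), Hill fit for EC50 and efficacy.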
# [3] = target: Glucocorticoid receptor (Homo sapiens) (UniProt P04150); assay: qHTS assay for small molecule agonists of glucocorticoid receptor signaling (AID 588532; active = well fitted curve in the direction sought with a large enough effect in the signal ratio, with a control signal flat; the % refers to the signal ratio); settings: HeLa MMTV-bla, beta-lactamase ratio, agonist, 18 h; stronger effect = higher value; percent of dexamethasone control, DMSO zero
# Glucocorticoid receptor (Homo sapiens), sequence (P04150 whole entry, looked up): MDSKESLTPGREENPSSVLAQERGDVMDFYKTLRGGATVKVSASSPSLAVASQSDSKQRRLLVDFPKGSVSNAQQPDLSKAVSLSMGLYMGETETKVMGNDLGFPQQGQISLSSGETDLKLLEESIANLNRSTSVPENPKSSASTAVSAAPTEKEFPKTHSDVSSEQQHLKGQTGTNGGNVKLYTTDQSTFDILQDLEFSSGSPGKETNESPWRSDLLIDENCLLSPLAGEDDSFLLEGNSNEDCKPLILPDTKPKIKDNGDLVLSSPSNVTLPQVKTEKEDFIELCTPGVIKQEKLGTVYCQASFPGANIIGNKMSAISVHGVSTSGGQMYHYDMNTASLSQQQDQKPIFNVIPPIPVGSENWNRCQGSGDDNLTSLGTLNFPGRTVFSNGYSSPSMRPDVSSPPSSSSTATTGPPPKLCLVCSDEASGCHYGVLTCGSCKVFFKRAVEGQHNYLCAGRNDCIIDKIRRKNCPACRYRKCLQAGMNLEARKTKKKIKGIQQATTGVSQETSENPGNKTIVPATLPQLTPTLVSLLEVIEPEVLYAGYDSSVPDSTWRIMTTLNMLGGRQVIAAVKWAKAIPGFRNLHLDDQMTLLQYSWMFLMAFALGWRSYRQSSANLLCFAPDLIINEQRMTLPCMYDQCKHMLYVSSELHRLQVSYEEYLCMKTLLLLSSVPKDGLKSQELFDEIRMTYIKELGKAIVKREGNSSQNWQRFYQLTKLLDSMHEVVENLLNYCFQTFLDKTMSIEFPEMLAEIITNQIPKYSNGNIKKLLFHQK
# Summary of the method: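 MMTV-bla HeLa, beta-lactamase reporter; medium with 1% charcoal/dextran-stripped FBS; cpds up to 92 uM, 18 h, 37 C; CCF4 readout 460/530 nm; Hill fit → EC50, efficacy vs 0.1 uM dexamethasone = 100%.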
# [4] = qHTS assay for small molecule antagonists of peroxisome proliferator-activated receptor delta signaling (AID 588535); settings: HEK293T PPARd-UAS-bla, beta-lactamase FRET ratio, 18 h; 460 nm channel;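 also: cells co-treated with a PPAR-delta agonist as stimulator during compound exposure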
# Summary of the method: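 Reporter: UAS-bla under PPAR-delta response element, HEK293T host. Medium: 2% charcoal/dextran FBS. Dosing: titration, 18 hrs, 37 C. Detection: CCF4, 2 hrs RT, 405 ex/460 and 530 em.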
# [5] = target: DNA dC->dU-editing enzyme APOBEC-3G (Homo sapiens) (UniProt Q9HC16); assay: qHTS for inhibitors of Vif-A3G interactions: Validation (AID 588379); settings: Vif-A3G protein interaction assay; series mostly up to 46.1 µM
# DNA dC->dU-editing enzyme APOBEC-3G (Homo sapiens), sequence (Q9HC16 whole entry, looked up): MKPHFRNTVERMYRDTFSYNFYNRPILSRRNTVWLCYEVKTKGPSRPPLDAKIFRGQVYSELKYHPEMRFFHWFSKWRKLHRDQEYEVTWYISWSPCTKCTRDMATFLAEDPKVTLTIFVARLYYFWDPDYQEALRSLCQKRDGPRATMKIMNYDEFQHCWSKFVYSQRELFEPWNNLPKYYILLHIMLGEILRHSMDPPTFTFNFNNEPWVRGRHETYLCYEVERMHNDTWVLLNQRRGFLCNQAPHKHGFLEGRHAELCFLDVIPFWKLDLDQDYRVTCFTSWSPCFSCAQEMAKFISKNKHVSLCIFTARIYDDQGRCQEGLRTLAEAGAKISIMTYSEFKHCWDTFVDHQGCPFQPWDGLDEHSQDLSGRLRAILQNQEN
# Summary of the method: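 HeLa cells stably expressing Vif and A3G-eYFP, 700 cells/well, incubated overnight at 37 deg C, then exposed to compound overnight at 37 deg C. Inhibition of Vif-mediated degradation read as increased yellow fluorescence (Ex 488/Em 500-530) by laser-scanning cytometry.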
# [6] = qHTS for Inhibitors of ATXN expression: Validation (AID 588378); settings: cell-based ATXN2 expression reporter assay, luminescence; series mostly up to 57.1 µM; also: nearly all actives have a fitted effect of over 75% in size
# Summary of the method: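 HEK293 cells carrying ATXN2-firefly luciferase reporter, treated with compound 24 h at 37 °C. Viability read first by CellTiter-Fluor (405/525 nm), then reporter expression by Bright-Glo luminescence; controls were a known ATXN2 expression inhibitor and a luciferase inhibitor.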
# [7] = target: Androgen receptor (Homo sapiens) (UniProt P10275); assay: qHTS assay for small molecule agonists of androgen receptor signaling (AID 588515; active = well fitted curve in the direction sought with a large enough effect in the signal ratio, with a control signal flat; the % refers to the signal ratio); settings: AR-UAS-bla HEK293, beta-lactamase ratio, agonist 16 h; stronger effect = higher value
# Androgen receptor (Homo sapiens), sequence (P10275 whole entry, looked up): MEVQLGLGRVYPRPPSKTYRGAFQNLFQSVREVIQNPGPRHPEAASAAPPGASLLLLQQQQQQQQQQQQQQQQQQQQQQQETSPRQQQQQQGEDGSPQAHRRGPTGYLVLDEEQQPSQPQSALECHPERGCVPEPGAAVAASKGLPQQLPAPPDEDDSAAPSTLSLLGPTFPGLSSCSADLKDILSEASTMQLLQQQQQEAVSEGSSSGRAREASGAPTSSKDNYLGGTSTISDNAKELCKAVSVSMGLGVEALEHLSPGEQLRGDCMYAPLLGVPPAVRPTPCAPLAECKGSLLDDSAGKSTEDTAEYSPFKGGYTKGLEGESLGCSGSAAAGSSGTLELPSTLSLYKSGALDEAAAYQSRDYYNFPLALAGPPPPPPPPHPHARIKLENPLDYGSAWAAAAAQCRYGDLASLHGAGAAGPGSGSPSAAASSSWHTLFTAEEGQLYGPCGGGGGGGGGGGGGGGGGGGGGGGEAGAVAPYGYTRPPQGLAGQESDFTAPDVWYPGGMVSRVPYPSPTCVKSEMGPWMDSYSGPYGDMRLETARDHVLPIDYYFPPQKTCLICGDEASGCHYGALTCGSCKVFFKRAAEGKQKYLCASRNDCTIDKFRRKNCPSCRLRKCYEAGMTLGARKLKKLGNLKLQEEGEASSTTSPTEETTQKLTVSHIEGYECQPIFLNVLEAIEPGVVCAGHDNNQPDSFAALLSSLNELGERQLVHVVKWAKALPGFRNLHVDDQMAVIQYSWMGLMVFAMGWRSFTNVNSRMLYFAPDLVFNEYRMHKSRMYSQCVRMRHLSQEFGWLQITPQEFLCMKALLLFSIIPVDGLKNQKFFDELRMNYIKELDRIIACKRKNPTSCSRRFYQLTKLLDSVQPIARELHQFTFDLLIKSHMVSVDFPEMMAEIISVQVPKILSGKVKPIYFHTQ
# Summary of the method: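 EC50 and efficacy came from Hill fits of titrations (up to 92 uM) normalized to 30 nM R1881 as 100% and DMSO as 0%. Compound exposure was 16 h at 37 C on AR-UAS-bla HEK293 cells, with a 405/460/530 nm CCF4 fluorescence read.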
# [8] = target: Androgen receptor (Homo sapiens) (UniProt P10275); assay: qHTS assay for small molecule antagonists of androgen receptor signaling (AID 588516; active = well fitted curve in the direction sought with a large enough effect in the signal ratio, with a control signal flat, not every such curve was filed as active; the % refers to the signal ratio); settings: AR-UAS-bla HEK293, beta-lactamase ratio, antagonist mode, 16 h; series mostly up to 76.8 µM
# Summary of the method: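 AR-UAS-bla GripTite HEK 293 cells (2000/well) treated with compound titrations plus 10 nM R1881 for 16 h at 37C. Beta-lactamase read by CCF4 FRET (460/530 nm); IC50 from Hill fits, normalized to R1881 and DMSO control wells.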
# [9] = target: Bile acid receptor (Homo sapiens) (UniProt Q96RI1); assay: qHTS assay for small molecule antagonists of farnesoid X receptor signaling (AID 588526; calls by dose curve); settings: HEK293T FXR-UAS-bla, beta-lactamase ratio, antagonist mode; series mostly up to 76.7 µM
# Bile acid receptor (Homo sapiens), sequence (Q96RI1 whole entry, looked up): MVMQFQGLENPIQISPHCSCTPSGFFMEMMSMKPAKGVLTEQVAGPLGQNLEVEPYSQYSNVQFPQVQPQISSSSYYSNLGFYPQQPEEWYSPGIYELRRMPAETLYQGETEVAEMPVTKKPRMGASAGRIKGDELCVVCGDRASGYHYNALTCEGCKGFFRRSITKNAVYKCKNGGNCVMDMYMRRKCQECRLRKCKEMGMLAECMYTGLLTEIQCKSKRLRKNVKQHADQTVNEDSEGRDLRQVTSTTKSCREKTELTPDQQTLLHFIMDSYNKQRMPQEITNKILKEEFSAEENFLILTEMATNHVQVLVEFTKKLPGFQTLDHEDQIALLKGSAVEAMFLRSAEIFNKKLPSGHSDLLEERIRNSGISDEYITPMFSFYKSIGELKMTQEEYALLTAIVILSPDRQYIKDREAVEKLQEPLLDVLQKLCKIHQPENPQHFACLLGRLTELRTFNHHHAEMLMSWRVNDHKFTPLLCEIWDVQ
# Summary of the method: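 Concentration-response titrations were fitted to the Hill equation for half-maximal inhibition and maximal response, with data normalised to 50 uM chenodeoxycholic acid and DMSO control wells. Cells: FXR-UAS-bla HEK293T, dialyzed FBS.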
# [10] = target: Glucocorticoid receptor (Homo sapiens) (UniProt P04150); assay: qHTS assay for small molecule antagonists of glucocorticoid receptor signaling (AID 588533; active = well fitted inhibition curve with a large enough effect in the signal ratio, with a control signal flat, not every such curve was filed as active; the % refers to the signal ratio;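 also: cells stimulated with 2 nM dexamethasone as agonist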); settings: HeLa MMTV-bla, GRE beta-lactamase ratio, antagonist mode, 18 h; series mostly up to 76.8 µM
# Summary of the method: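 Antagonist-mode qHTS: compound titrations added to GRE-bla HeLa cells, then dexamethasone 2 nM final; 18 h, 37 C. CCF4 FRET fluorescence normalized to dexamethasone and DMSO; IC50 from Hill fit.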
smiles,measurement,setting,value
NC(N)=NC(N)=NCCc1ccccc1,Potency,[1],inactive
same,outcome,[2],inactive
same,activation,[3],10% (inactive) and -5.38% (inactive)
same,max response,[4],-11.9% and 9.95%
CCOC(=O)c1ccc(OC(=O)CCCCCN=C(N)N)cc1,outcome,[5],inactive
NC(=O)c1cccc(N)c1,Potency,[6],inactive
same,outcome,[5],inactive
Cc1nnc(NS(=O)(=O)c2ccc(N)cc2)s1,Potency,[1],inactive
same,outcome,[2],inactive
same,activation,[7],-1.65% (inactive)
same,outcome,[8],inactive
S=P(N1CC1)(N1CC1)N1CC1,Potency,[1],inactive
same,outcome,[9],inactive
same,activation,[3],-9.54% (inactive)
same,outcome,[10],inactive
same,max response,[4],6.13%
CC1=NN(c2ccccc2)C(=O)C1,outcome,[5],inactive
same,Potency,[1],inactive
same,outcome,[2],inactive
same,outcome,[9],inactive
same,outcome,[10],inactive
same,max response,[4],-24.3%
OC(Cn1cncn1)(Cn1cncn1)c1ccc(F)cc1F,Potency,[1],inactive
same,outcome,[2],inactive
same,activation,[3],0.0878% (inactive)
same,outcome,[10],inactive
Cc1ccnc2c1NC(=O)c1cccnc1N2C1CC1,outcome,[9],inactive
same,activation,[3],-5.33% (inactive)
same,outcome,[10],inactive
same,max response,[4],14.9%
CC1=C(C(=O)O)N2C(=O)[C@@H](NC(=O)C(N)c3ccccc3)[C@H]2SC1 (stereo not given in full),Potency,[6],inactive
O=C(O)c1cc(=O)[nH]c(=O)[nH]1,Potency,[1],inactive
same,activation,[3],-4.81% (inactive)
O=S(=O)(c1cccc2cnccc12)N1CCCNCC1,outcome,[5],inactive
CC(C)NCC(O)c1ccc(NS(C)(=O)=O)cc1 (stereo not given),Potency,[6],inactive
O=C(N[C@H](CO)[C@H](O)c1ccc([N+](=O)[O-])cc1)C(Cl)Cl,outcome,[5],inactive
same,Potency,[1],inactive
same,max response,[4],-4.34% and 5.8%
CCCCS(=N)(=O)CCC(N)C(=O)O (stereo not given),Potency,[6],inactive
COc1cc([C@@H]2c3cc4c(cc3[C@H](O)[C@H]3COC(=O)[C@H]23)OCO4)cc(OC)c1OC,outcome,[5],inactive

# — PubChem BioAssay (NCATS)
